# Hits are enriched below; roughly 3% of the tested compounds scored in any of these assays.
# DAGLB inh = DAGLB lipase inhibitors, primary screen, biochemical, fluorescence, HTS | Diacylglycerol lipase-beta (Homo sapiens), Q8NCG7 | HEK293T DAGLB membrane lysate, EnzChek fluorogenic substrate | inhibition, % at 5.17 µM | 0.059% of 340,000 active; in the data active means inhibition above about 34%
# PAFAH2 inh = PAFAH2 enzyme inhibitors, primary screen, biochemical, fluorescence polarization, human; recombinant PAFAH2, FP-rhodamine activity probe; inhibition, % at 3.39 µM; 0.99% of 340,000 active; Platelet-activating factor acetylhydrolase 2, cytoplasmic (Homo sapiens), Q99487; AID 492956, 2010;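 active means inhibition above the mean over all tested compounds plus 3 SD, cut at about 30% in these data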;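 further: inhibitors block probe labeling of enzyme so polarization drops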
# PAFAH1B3 inh = PAFAH1B3 enzyme inhibitors, primary screen, biochemical, fluorescence polarization, human; inhibition, % at 3.39 µM; recombinant PAFAH1B3, FP-rhodamine probe; 0.28% of 340,000 active; AID 492972, 2010;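 active means inhibition above the screen-wide average of all tested compounds plus 3 SD, cut at about 25% in these data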
# pPAFAH inh = pPAFAH enzyme inhibitors, primary screen, biochemical, fluorescence polarization, human; Platelet-activating factor acetylhydrolase (Homo sapiens), Q13093; AID 463082, 2010; recombinant pPAFAH, FP-rhodamine probe fluorescence polarization; 1.5% of 330,000 active; inhibition, % at 3.39 µM;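 active means inhibition above the mean inhibition across the screen plus 3 SD, cut at about 25% in these data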;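 further: inhibitors block binding of the rhodamine activity-based probe so polarization drops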
# Target sequence (Q13093 whole entry, looked up): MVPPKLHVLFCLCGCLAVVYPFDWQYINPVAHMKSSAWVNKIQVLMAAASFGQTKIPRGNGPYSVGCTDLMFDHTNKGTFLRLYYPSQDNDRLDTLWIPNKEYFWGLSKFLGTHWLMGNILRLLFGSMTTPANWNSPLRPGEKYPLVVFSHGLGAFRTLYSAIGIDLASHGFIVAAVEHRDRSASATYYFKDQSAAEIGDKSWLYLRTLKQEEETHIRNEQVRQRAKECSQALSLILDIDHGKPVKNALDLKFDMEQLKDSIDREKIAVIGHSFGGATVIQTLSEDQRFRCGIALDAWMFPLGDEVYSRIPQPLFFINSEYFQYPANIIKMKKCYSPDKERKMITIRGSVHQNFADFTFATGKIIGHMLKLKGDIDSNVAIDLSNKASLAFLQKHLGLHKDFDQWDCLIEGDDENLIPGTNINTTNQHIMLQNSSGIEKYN
# ATG4B inhibitor = ATG4B protease inhibitors, primary screen, biochemical, fluorescence, uHTS | Cysteine protease ATG4B (Homo sapiens), Q9Y4P1 | inhibition, % at 8.33 µM | AID 504462, 2011 | 0.51% of 340,000 active | ATG4B cleavage of LC3-PLA2, NBD-HPC fluorescence, 1 h; in the data active means inhibition above about 40%
# PAFAH1B2 FP inh = PAFAH1B2 enzyme inhibitors, primary screen, biochemical, fluorescence polarization, human. 1.2% of 340,000 active. Platelet-activating factor acetylhydrolase IB subunit alpha2 (Homo sapiens), P68402. recombinant PAFAH1B2, FP-rhodamine activity probe. inhibition, % at 3.39 µM;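 active means inhibition above the mean of all tested compounds plus 3 SD, cut at about 24% in these data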
# PAFAH2 FP conf = PAFAH2 enzyme inhibitors, confirmation, biochemical, fluorescence polarization, human | shares compounds with PAFAH2 inh | recombinant PAFAH2, FP-rhodamine activity probe | inhibition, % at 3.39 µM | 65% of 2,300 active | AID 493030, 2011;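 active means mean inhibition over three repeats above a set limit taken from the earlier primary screen, cut at about 30% in these data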;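 further: inhibitor blocks binding of rhodamine activity probe so polarization falls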
# A number is an active result; - = inactive; . = no result given.
SMILES,DAGLB inh,PAFAH2 inh,PAFAH1B3 inh,pPAFAH inh,ATG4B inhibitor,PAFAH1B2 FP inh,PAFAH2 FP conf
O=C(O)c1ccc(CSCc2ccccc2)o1,-,.,.,.,.,.,.
Cc1ccc(C)c(NC(=O)CN(C)C(=O)c2cc(-c3cccs3)nn2-c2ccccc2)c1,-,32.7,-,-,-,-,-
COc1ccc(/C=C/C(=O)OCC(=O)NC(C)CCc2ccccc2)cc1OC (stereo not drawn),-,64,-,-,-,-,59
CC(C)CCNC(=O)c1cc(-c2ccco2)nc2ccccc12,-,-,-,-,-,-,.
CCOc1ccc(NC(=O)COC(=O)c2ccc3c(c2)OCO3)cc1,-,64,-,-,-,-,62
O=C(COC(=O)C1CCCCC1)Nc1cc([N+](=O)[O-])ccc1F,-,48.9,-,-,-,-,-
O=C(O)c1cccc(N2C(=O)c3cccc4cccc(c34)C2=O)c1,-,-,-,.,-,-,.
CC(OC(=O)c1cc(S(=O)(=O)N2CCOCC2)ccc1F)C(=O)NCc1ccc2c(c1)OCO2 (stereo not drawn),-,-,-,-,-,-,.
O=C(COC(=O)c1ccc(F)c(S(=O)(=O)N2CCOCC2)c1)NCc1ccc(F)cc1,-,32.6,-,-,-,-,-
O=C(c1ccco1)N1CCN(C(=O)c2cc(-c3ccncc3)nc3ccc(Br)cc23)CC1,-,-,-,-,-,-,.
O=C(COC(=O)/C=C/c1cccc(F)c1)NC1CC1,-,34.2,-,-,-,-,-
CCOc1ccc(OCCC(=O)Nc2cccc(S(=O)(=O)N3CCCC3)c2)cc1,-,-,-,.,-,-,.
Nc1ccc(C(=O)Oc2ccc([N+](=O)[O-])cc2)cc1,-,31.7,-,-,-,-,-
CCCCn1c(N)c(N(CC(C)C)C(=O)C2=COCCO2)c(=O)[nH]c1=O,-,-,-,-,-,-,.
O=C(COC(=O)c1ccc(O)cc1)Nc1cc(C(F)(F)F)ccc1Cl,-,55,-,-,-,-,40
COc1ccc(COC[C@H](C)[C@H](O)[C@@H](C)[C@H]2OC(=O)[C@@H]2C)cc1,-,69,-,-,-,-,78
CC(CCc1ccccc1)NC(=O)COC(=O)c1ccc(NC(N)=O)cc1 (stereo not drawn),-,67,-,-,-,-,64
O=C(COC(=O)c1ccc(-n2cnnn2)cc1)Nc1cc(Cl)ccc1F,-,34.2,-,-,-,-,-
C[C@H]1CN([C@@H](C)CO)C(=O)CCCn2nncc2CO[C@H]1CN(C)S(=O)(=O)c1ccc(-n2cccn2)cc1,-,.,.,.,.,.,.
Cc1ccc(C(=O)OCC(=O)Nc2ccccc2C(F)(F)F)cc1S(=O)(=O)N1CCOCC1,-,62.9,-,-,-,-,57.1
O=c1cc(S(=O)(=O)Cc2ccccc2)[nH]c(=O)[nH]1,-,-,-,.,-,-,.
CN(CC(=O)Nc1ccc(N2CCOCC2)cc1)C(=O)Cc1ccccc1,-,-,-,-,-,-,.
O=C(COC(=O)C1=COCCO1)NC1CCCCCCC1,-,76,-,-,-,-,74
CCCCCCCCCCCCN1[C@@H](CC(=O)OC)c2cc(C(F)(F)F)ccc2S1(=O)=O,-,-,-,-,-,-,.
CN=c1scc(-c2cccs2)n1/N=C/c1ccccc1O,-,-,-,-,-,-,.
Cc1ccc(CS(=O)Cc2ccc(C(=O)NCc3cccs3)o2)cc1 (stereo not drawn),-,-,-,-,-,-,.

# Screening data from PubChem.
